Calls of active or inactive are those of the source. How the source made its calls: active means hit-call score of the fitted dose curve at least 0.9, where 1 is the maximum; inconclusive means response in the unintended direction; inactive means score below 0.9.
Experiment: LTEA_HepaRG_LDH_cytotoxicity: Cytotoxicity Assessment in the Life Technologies and Expression Analysis (LTEA) Assay (AID 2283563)
Procedure: LTEA_HepaRG is a cell based, multiplexed-readout assay that uses HepaRG, a human liver cell line, with measurements taken at 48 hours after chemical dosing on a 96-well plate.LTEA_HepaRG_LDH_cytotoxicity is one of 102 assay component(s) measured in the LTEA HepaRG cell culture assay. It is a marker of cell viability / cytotoxicity.Data from the assay component LTEA_HepaRG_LDH_cytotoxicity was analyzed into 1 endpoint. This assay endpoint, LTEA_HepaRG_LDH_cytotoxicity, was analyzed in the positive fitting direction relative to DMSO as the negative control and baseline of activity. Using a type of inducible reporter, measures of mRNA induction for loss-of-signal activity can be used to understand cell death. To generalize the intended target to other relatable targets, this assay endpoint is annotated to the cell cycle intended target family, where the subfamily is proliferation.
A total of 1060 chemcials from the ToxCast library were tested in eight-point concentration-response experiments. Cell culture and cytotoxicity assays were conducted at Thermo Fisher Scientific's Custom Services facility (Madison, WI). A single lot of human HepaRG cells (Thermo Fisher Scientific, Frederick, MD) was used for the cell culture experiments. 96-well format collagen type I coated plates of human HepaRG cells were prepared using established methods. Briefly, cryopreserved HepaRG cells were thawed, plated at a density of approximately 100,000 cells/well in HepaRG Thaw, Plate, and General Purpose media (HPRG770, Thermo Fisher Scientific), and incubated for 48 hours. 0.5% DMSO was selected as vehicle control to balance the requisite need of DMSO in HepaRG cultures to maintain differentiation (for example, baseline metabolism, proportions of hepatocytes vs. cholangiocytes), while enabling further hepatic receptor pathway activation (for example, PXR and CAR) in response to chemical exposure. 48 hours after plating, the culture medium was replaced with HepaRG Serum-Free Incudtion Media. Cells were exposed to each test chemical in duplicate and maintained in CO2 incubators for another 48 hours. Chemical plates were thawed to room temperature and 200x concentrations of treatment groups were prepared. 8-point conentration-reponse curves were made with the highest exposure at 100 uM, followed by half-log dilutions, all in 0.5% DMSO. Each test plate contained variouse controls, induction positive controls (1mM phenobarbital), cytotoxicity positive controls ([…] aflatoxin B1), vehicle controls (0.5% DMSO), and total lysis controls (0.5% DMSO). Cell morphology images were taken using an Essen IncuCyte FLR automated microscope, with six 96-well plates imaged in about 24 minutes. Images were captured and exported and JPEG files. Spent culture media was transfered to black-well plates for the LDH assay, and remaining media was sorted at -80 C for later use. Cells were treated with RLT buffer and frozen until shipped for gene expression analysis. Total RNA was isolated from the cell suspension in 75 uL of Buffer RLT (Qiagen, Germantown, MD 20874) by Quintiles/Expression Analysis (Durham, NC) using a custom isolation procedure. Total RNA from each plate well was transferred to a preamplification plate. Fluidigm's 96.96 Dynamic ArrayTM (Fluidigm, Amsterdam, the Netherlands) technology was used for gene expression analyses by quantitative reverse transcription polymerase chain reaction (qRT-PCR, performed by Quintiles/Expression Analysis, Durham, NC)89. Standard TaqManTM Assays (Applied Biosystems/ThermoFisher Scientific, Foster City, CA) were used to assess the expression of 93 genes selected based on their selectivity and sensitivity to important hepatic receptors known to be modulated by environmental chemicals; importance in human hepatocyte functionality; and hepatotoxicity. […]

Row | SMILES | outcome | AC50
1 | Cn1c(=O)c2c(ncn2C)n(C)c1=O | inactive | 
2 | CC(C)=CCCC(C)=CC=O | inactive | 
3 | O=C1CCCCCN1 | inactive | 
4 | CN(C)c1ccc(N=NS(=O)(=O)O)cc1 | inactive | 
5 | CCCCCCCCCCCCCCCO | inactive | 
6 | CC(=O)OCCC(C)C | inactive | 
7 | O=C(O)c1cc(N=Nc2ccc(S(=O)(=O)Nc3ccccn3)cc2)ccc1O | inactive | 
8 | C1N2CN3CN1CN(C2)C3 | inactive | 
9 | Clc1nc(Cl)c(Cl)c(Cl)c1Cl | inactive | 
10 | O=C(O)c1cccc(Oc2ccccc2)c1 | inactive | 
11 | CC(C)CCCCCCCOC(=O)CCCCC(=O)OCCCCCCCC(C)C | inactive | 
12 | CC[C@H]1OC(=O)[C@H](C)[C@@H](O[C@H]2C[C@@](C)(OC)[C@@H](O)[C@H](C)O2)[C@H](C)[C@@H](O[C@@H]2O[C@H](C)C[C@H](N(C)C)[C@H]2O)[C@](C)(O)C[C@@H](C)C(=O)[C@H](C)[C@@H](O)[C@]1(C)O | inactive | 
13 | O=c1n(CC2CO2)c(=O)n(CC2CO2)c(=O)n1CC1CO1 (stereo not given) | inactive | 
14 | CC[C@H](C)C(=O)O[C@H]1C[C@@H](C)C=C2C=C[C@H](C)[C@H](CC[C@@H]3C[C@@H](O)CC(=O)O3)[C@H]21 | inactive | 
15 | COc1ccc(/C=C/S(=O)(=O)NC(=O)c2ccc(C)cc2Cl)cc1 | inactive | 
16 | O=C(NS(=O)(=O)/C=C/c1ccccc1)c1ccc(F)cc1Cl | inactive | 
17 | CCOc1cccc(-n2cc(C(=O)N3CCN(c4cc(C(=O)O)c5ccccc5c4)CC3)nc2-c2ccc(C)cc2)c1 |  | 36.3 µM (active)
18 | C=CC(=C)CCC=C(C)C | inactive | 
19 | CCCCCCc1ccc(O)cc1O |  | 77.7 µM (active)
20 | On1ccccc1=S | inactive | 

Row | SMILES | outcome | AC50
21 | CNCc1ccc(NC(=O)c2c[nH]c3c2C(=O)CCC3)cc1 | inactive | 
22 | CCn1nc(Cc2ccccc2)cc1C1CCN(C[C@H]2C[C@H](N(C)[C@@H](C(=O)O)C(C)C)C[C@@H]2c2cccc(F)c2)CC1 | inactive | 
23 | Nc1ccc(Nc2ccccc2)cc1 | inactive | 
24 | Cc1ccc(S(=O)(=O)O)cc1C | inactive | 
25 | C1=CCCC=CCCC=CCC1 | inactive | 
26 | CC(O)CN(CCN(CC(C)O)CC(C)O)CC(C)O (stereo not given) | inactive | 
27 | O=C(O)c1cccc(N(Cc2cccnc2)c2ccc(OC(F)F)c(OC(F)F)c2)c1 | inactive | 
28 | Cn1c(=O)cc(Oc2ccc(F)cc2F)c2cnc(NCC(C)(C)O)nc21 | inactive | 
29 | CC(C)c1cccc(C(C)C)c1N1C(=O)c2ccc(O)cc2C1=O | inactive | 
30 | COc1ccc2sc(C(=O)Nc3nnn[nH]3)c(OC(C)C)c2c1 | inactive | 
31 | C[C@](N)(Cc1ccc(O)c(O)c1)C(=O)O | inactive | 
32 | CCOC(=O)COc1ccc2c(c1)CC(NCC(O)c1cccc(Cl)c1)CC2 (stereo not given) | inactive | 
33 | CC[C@H]1CC[C@H](NCc2cc3c(cc2OC)[C@H]2C[C@H]2C(=O)N3C)[C@H](c2ccccc2)N1 | inactive | 
34 | Cc1ccc(O)cc1 | inactive | 
35 | NC(=O)NO | inactive | 
36 | C=CCCCCCCCCC(=O)O | inactive | 
37 | CCCN(C1CCN(C(=O)C2CCNCC2)CC1)[C@@H]1CCc2ccc(OC)cc2C1 |  | 76.1 µM (active)
38 | O=C(O)CC(O)C(=O)O (stereo not given) | inactive | 
39 | Nc1nc2ncc(CNc3ccc(C(=O)N[C@@H](CCC(=O)O)C(=O)O)cc3)nc2c(=O)[nH]1 | inactive | 
40 | CC(=O)OC[C@H]1O[C@@](COC(C)=O)(O[C@H]2O[C@H](COC(C)=O)[C@@H](OC(C)=O)[C@H](OC(C)=O)[C@H]2OC(C)=O)[C@@H](OC(C)=O)[C@@H]1OC(C)=O | inactive | 

From PubChem BioAssay (EPA / NIEHS)
